According to PubChem BioAssay (Tox21):
Inconclusive results are not listed. Entries that show only a call come without a potency. Values without a mark were called inactive. Calls of active or inactive are those of the source. Calls come from the whole dose curve.

experiment: p53 small molecule agonists, cell-based qHTS assay with rat liver microsomes (AID 1963578); settings: HCT-116 p53RE-bla, beta-lactamase ratio, 16 h; series mostly up to 66 µM; activation: at the top concentration
Source text: U.S. Tox21 Program National Center for Advancing Translational Sciences [NCATS] Division of Preclinical Innovation [DPI] U.S. Environmental Protection Agency [EPA] National Institutes of Environmental Health Sciences [NIEHS] National Toxicology Program [NTP] U.S. Food and Drug Administration [FDA] Tox21 Assay Overview: p53, a tumor suppressor protein, is activated following cellular insult, including DNA damage and other cellular stresses. The activation of p53 regulates cell fate by inducing DNA repair, cell cycle arrest, apoptosis, or cellular senescence. The activation of p53, therefore, is a good indicator of DNA damage and other cellular stresses. […] The activation of the reporter gene under culture conditions can be detected by fluorescence intensity. This cell line was used to screen the Tox21 10K compound library in the condition of presence of rat liver microsomes and to identify agonists that activate the p53 signaling pathway after in vitro metabolic activation (Ooka et al., Archive of Toxicology 96:1975-1987, 2022).
Tox21 Assay Protocol Summary: The p53RE-bla cells were dispensed at 4,000cells/3ul/well in 1536-well black-clear bottom plates. After the assay plates were incubated at 37 C, 5% CO2 incubator for 5 hours, 23 nL of compounds dissolved in DMSO, positive controls or DMSO only was transferred to the assay plate. Following compound addition, 3 uL of rat liver microsomes (Molecular Toxicology, Boone, NC) at final concentration of 0.5 mg/mL and 1uL of Beta-Nicotinamide adenine dinucleotide 2-phosphate (NADPH) at final concentration of 0.5 mg/mL were transferred to the assay plate. The plates were incubated at 37 C for 16 hours. 1 uL of LiveBLAzer detection mixture was added to each well and the plates were incubated at room temperature in the dark for 2 h.

Structure (SMILES)	Potency	activation
CCCCOC(=O)CC(CC(=O)OCCCC)(OC(C)=O)C(=O)OCCCC	inactive	–
Cc1ccc([N+](=O)[O-])cc1S(=O)(=O)O	inactive	–
ClC/C=C/CCl	inactive	–
c1ccc2n[nH]nc2c1	inactive	–
CC(C)=CCC/C(C)=C\CO	inactive	–
C=CCOC(=O)c1ccccc1C(=O)OCC=C	inactive	–
COC(=O)[C@H]1[C@H]2C[C@@H]3c4[nH]c5cc(OC)ccc5c4CCN3C[C@H]2C[C@@H](OC(=O)c2cc(OC)c(OC)c(OC)c2)[C@@H]1OC	–	-1.21% [at 30.3 µM]
O=C(O)Cc1cccc2ccccc12	inactive	–
CCCCC(CC)COC(=O)c1ccc(C(=O)OCC(CC)CCCC)cc1 (stereo not given)	inactive	–
O=C=Nc1ccc(Cc2ccc(N=C=O)cc2)cc1	inactive	–
CCCCOC(=O)c1ccc(N)cc1	inactive	–
CCCCNC(=O)NS(=O)(=O)c1ccc(N)cc1	inactive	–
C#CCN(C)Cc1ccccc1	inactive	–
O=C1CCCCCN1	inactive	–
CCCCCCCCC(=O)O	–	-0.372%
CC(CCO)CC(C)(C)C (stereo not given)	inactive	–
Cc1cccc(C(=O)O)c1	inactive	–
CCCCC(CC)COC(=O)CCCCC(=O)OCC(CC)CCCC (stereo not given)	inactive	–
NC(=O)c1ncn([C@@H]2O[C@H](CO)[C@@H](O)[C@H]2O)n1	inactive	–
CCCc1c(OCCCCc2nn[nH]n2)ccc(C(C)=O)c1O	inactive	–

Structure (SMILES)	Potency	activation
Cc1cccc2n[nH]nc12	–	-1.21%
CC(O)CO (stereo not given)	inactive	–
NCCN1CCNCC1	inactive	–
CCc1cccc2c3c([nH]c12)C(CC)(CC(=O)O)OCC3 (stereo not given)	inactive	–
CCN(CCN)c1cccc(C)c1	inactive	–
CC(=O)OC(C)(C)C1CC=C(C)CC1 (stereo not given)	–	-1.29%
CCCCC(CC)COC(=O)/C=C/c1ccc(OC)cc1 (stereo not given)	inactive	–
CCCCCC/C=C/CCCCCCCC(=O)O	inactive	–
CC(=O)OCCC(C)C	inactive	–
O=c1c(-c2ccc(O)cc2)coc2cc(O)cc(O)c12	inactive	–
CCNC(=S)NCC	inactive	–
CC(C)OP(=O)(CP(=O)(OC(C)C)OC(C)C)OC(C)C	inactive	–
CCC(C)(C)C(=O)O[C@H]1C[C@@H](C)C=C2C=C[C@H](C)[C@H](CC[C@@H]3C[C@@H](O)CC(=O)O3)[C@H]21	inactive	–
NC(CO)(CO)CO	inactive	–
C=C(C)C(=O)O	inactive	–
COc1ccc(C(=O)c2ccccc2O)c(O)c1	inactive	–
CCc1cc(C(N)=S)ccn1	inactive	–
O=c1c(O)c(-c2ccc(O)c(O)c2)oc2cc(O)cc(O)c12	inactive	–
O=C(/C=C/C=C/c1ccc2c(c1)OCO2)N1CCCCC1	–	-8.16%
O=C(OCc1ccccc1)c1ccccc1O	inactive	–
